From PubChem BioAssay
MITF inh: MITF inhibitors, primary screen, biochemical, AlphaScreen, human; inhibition, % at 2.6 µM; 0.91% of 650,000 active; Microphthalmia-associated transcription factor (Homo sapiens), O75030; AlphaScreen MITF homodimerization, bead proximity signal; in the data active = inhibition above about 50%
TEAD-YAP block: TEAD-YAP interaction inhibition, primary screen, TEAD-YAP interaction inhibitor project, luminescence, HEK-TIYL cells; TEAD-Gal4/YAP UAS-luciferase luminescence; inhibition, % at 9.12 µM; 1.4% of 640,000 active; in the data active = inhibition above about 32%
FBW7 activator: FBW7 E3 ligase activators, primary screen, biochemical, AlphaScreen, human; F-box/WD repeat-containing protein 7 (Homo sapiens), Q969H0; AlphaScreen FBW7–phospho-cyclin E peptide binding, activator screen; normalized activity (activation), % at 26.1 µM; 0.13% of 650,000 active; in the data active = normalized activity above about 1.9%;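 note: purified mutant Fbw7 with reduced substrate affinity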
GPR151 activ: activators of human GPR151, primary screen, cell-based, PathHunter beta-arrestin, luminescence | G-protein coupled receptor 151 (Homo sapiens), Q8TDV0 | PathHunter beta-arrestin GPR151 cells | activation, % at 11.2 µM | 1% of 650,000 active | AID 1508602, 2020; in the data active = activation above about 4.9%
GPR151 confirm: GPR151 activators, triplicate retest, confirmation, cell-based, PathHunter beta-arrestin, luminescence | 6,700 tested, under 10 active | activation, % at 11.2 µM | shares compounds with GPR151 activ | GPR151 PathHunter beta-arrestin cells, 90 min; % of EA-reagent control over plate median | AID 1508609, 2020;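 active = mean percent activation across replicates above the confirmation screen cutoff of 4.91%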
GPR119 ag: GPR119 activators in beta-arrestin cells, counter-screen for GPR151 activator project, cell-based, PathHunter beta-arrestin, luminescence, triplicate | shares compounds with GPR151 activ | 90 min; 0 = compound-well median, 100 = enzyme-acceptor control | activation, % at 11.2 µM | 0.3% of 6,700 active | AID 1508611, 2020;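 active = mean percent activation in the counterscreen above 29.09%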;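 note: counterscreen on off-target GPR119 to flag nonselective hits from the GPR151 activator screen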
Target sequence (Q8TDV5 whole entry, looked up): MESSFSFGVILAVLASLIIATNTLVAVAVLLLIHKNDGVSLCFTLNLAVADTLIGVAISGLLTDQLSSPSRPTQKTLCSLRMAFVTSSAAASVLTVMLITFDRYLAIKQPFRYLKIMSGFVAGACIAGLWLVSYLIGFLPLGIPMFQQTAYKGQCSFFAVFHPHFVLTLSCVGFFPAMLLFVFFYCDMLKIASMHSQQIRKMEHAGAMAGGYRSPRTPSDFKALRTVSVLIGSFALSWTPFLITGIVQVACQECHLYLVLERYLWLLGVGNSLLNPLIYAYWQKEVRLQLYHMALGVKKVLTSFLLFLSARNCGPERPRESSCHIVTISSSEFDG
Each line names hits and unclear results; the compound was inactive in the other large screens (follow-up assays come after a bar, where shown); ! = a repeat was not active. Rows were chosen to be rich in hits. Some 3.4% of all compounds tested hit in one or more screens of this group.

COc1cccc(C(=O)COC(=O)c2cc(C)nc3ccccc23)c1	none
CN(CCO)C(=O)c1cc(COc2cccc3cnccc23)on1	GPR151 activ 6.7 | GPR151 confirm inactive | GPR119 ag inactive
O=C1NC2=C(C(=O)OC2)C(c2ccc(F)c(F)c2)N1 (centres undefined)	none
COc1ccc(CC(=O)Nc2cc(C)on2)cc1	none
O=C(CN1C(=O)c2ccccc2S1(=O)=O)NCc1ccco1	GPR151 activ 9.0 | GPR151 confirm inactive | GPR119 ag inactive
COCCN1CCCc2ccc(NS(=O)(=O)c3ccc(C)c(C)c3)cc21	none
Cc1cc(C)c(C)c(OCC(O)CN2CCOCC2)c1 (centres undefined)	none
COc1ccc(NC(=O)c2ccc3c(=O)n(Cc4ccccc4)c(=S)[nH]c3c2)c(OC)c1	none
COc1ccc(CN2C[C@@H]3C[C@@H](c4ccc5nonc5c4)N4CCC[C@@]34C2=O)cc1	GPR151 activ 5.4 | GPR151 confirm inactive | GPR119 ag inactive
Cc1sc(NC(=O)c2ccc(N3CCCCC3)c([N+](=O)[O-])c2)c(C#N)c1C	GPR151 activ 13 | GPR151 confirm inactive | GPR119 ag inactive
O=C(CCc1ccccc1)Nc1ccc(C(=O)N2CCCCC2)cc1	none
CN1CCN(CCCOc2ccc(C#N)cc2)CC1	none
CCN(CC)S(=O)(=O)c1ccc(C#N)cc1	none
COc1ccc(C(NC(C)=O)c2cc(Cl)c3cccnc3c2O)cc1OC (centres undefined)	none
CCOc1cc(-c2nnc(SCC(=O)NCc3ccc(C)cc3)nc2-c2ccc(OC)c(OCC)c2)ccc1OC	none
CCOc1ccc(-c2nnn(CC(C)=O)n2)cc1	GPR151 activ 10.0 | GPR151 confirm inactive | GPR119 ag inactive
CCOC(=O)C1(CC2CC2)CCN(S(=O)(=O)c2cc(C)sc2C)CC1	GPR151 activ 6.3 | GPR151 confirm inactive | GPR119 ag inactive
Cc1ccc(N(CC(=O)Nc2cc(Cl)ccc2C)S(C)(=O)=O)c(C)c1	GPR151 activ 6.9 | GPR151 confirm inactive | GPR119 ag inactive
CCCCC(=O)Nc1nnc(S(=O)(=O)N(CC)c2ccc(Cl)cc2)s1	GPR151 activ 5.7 | GPR151 confirm inactive | GPR119 ag inactive
CCc1ccc(N(CC(=O)NC)S(C)(=O)=O)cc1	GPR151 activ 5.3 | GPR151 confirm inactive | GPR119 ag inactive
CC(=O)Nc1nc2ccc(S(=O)(=O)N3CCCCC3)cc2s1	none
Cc1ccc(N2C(=O)C3C4CC(=O)C(c5ccccc54)C3C2=O)cc1 (centres undefined)	none
N#Cc1ccc(C(=O)Nc2ccc(N3CCCCC3)cc2)c(F)c1	none
CCOCCCNC(=O)Cn1ncc2c1-c1cc(C)ccc1OC2	none
Cc1cnc(Nc2ccccn2)nc1Nc1ccc(N2CCOCC2)cc1	none
O=C(CSc1nc(N2CCCCC2)nc(N2CCCCC2)n1)Nc1ccc(F)cc1	GPR151 activ 9.8 | GPR151 confirm inactive | GPR119 ag inactive
CCc1ccc(OCCCC(=O)NCc2ccco2)cc1	GPR151 activ 6.6 | GPR151 confirm inactive | GPR119 ag inactive
COc1ccc(O)c(C(=O)CC(=O)c2ccccc2Cl)c1	none
CNC(=O)c1ccsc1NC(=O)c1cccc(Cl)c1	none
NS(=O)(=O)c1ccc(NC(=S)NC2CCN(Cc3ccccc3)CC2)cc1	none
Nc1ccccc1N=Cc1sc2ccccc2c1O	none
O=C(NC1Cc2ccccc2C1)c1ccc(OC2CCN(C(=O)C3CC3)CC2)cc1	GPR151 activ 8.1 | GPR151 confirm inactive | GPR119 ag inactive
CC(=O)c1cccc(-c2nc(C(=O)NC3CCN(Cc4ccccc4)CC3)cs2)c1	GPR151 activ 9.9 | GPR151 confirm inactive | GPR119 ag inactive
CCCNC(=O)Cn1cnc2c(nnn2-c2cc(C)cc(C)c2)c1=O	GPR151 activ 7.0 | GPR151 confirm inactive | GPR119 ag inactive
CC(NC(=O)CSc1nc2ccc(N)cc2s1)c1ccccc1 (centres undefined)	GPR151 activ 6.3 | GPR151 confirm inactive | GPR119 ag inactive
CCOc1ccc(C2C(=O)N(C3CCCCC3)CC(=O)N2C2CCCc3ccccc32)cc1OC (centres undefined)	none
C/C(=N\NC(N)=O)c1c(O)c2ccccc2oc1=O	GPR151 activ 7.4 | GPR151 confirm inactive | GPR119 ag inactive
Cn1ccnc1C1(O)COC2(CCN(C(=O)c3cccs3)CC2)C1 (centres undefined)	none
COc1ccc(CNc2nc3nc(C)c(C)c(=O)n3[nH]2)cc1	GPR151 activ 5.5 | GPR151 confirm inactive | GPR119 ag inactive
O=C1c2cccc3cccc(c23)N1Cc1c(O)ccc2ccccc12	GPR151 activ 5.5 | GPR151 confirm inactive | GPR119 ag inactive
O=C(c1ccc2cc[nH]c2c1)N1CCN(C(=O)C(c2ccccc2)c2ccccc2)CC1	GPR151 activ 5.6 | GPR151 confirm inactive | GPR119 ag inactive
O=C1NC(=O)N(CCC2=CCCCC2)C1=O	GPR151 activ 10 | GPR151 confirm inactive | GPR119 ag inactive
COc1cccc(C(=O)N2CCC3(CC2)CC3C(=O)Nc2ccccc2)c1OC (centres undefined)	none
COc1ccc(C(=O)Oc2c(Cl)cc(/C=C3\SC(N)=NC3=O)cc2OC)cc1	GPR151 activ 8.2 | GPR151 confirm inactive | GPR119 ag inactive
Nc1c(C(=O)N2CCOCC2)sc2nc3c(cc12)CCCC3	none
COc1cc(NC(=O)CCCc2ccccc2)c(C(=O)O)cc1OC	none
O=C(N/N=C/c1c(F)cccc1Cl)c1ccccc1O	none
CCSC1=C(C#N)C(c2ccc(O)cc2)CC(=O)N1 (centres undefined)	GPR151 activ 6.2 | GPR151 confirm inactive | GPR119 ag inactive
CC(C)N(CCNc1nc(-c2ccc(N3CCOCC3)nc2)nc2c1ncn2C(C)C)C(C)C	none
Cc1cc(NC(=O)c2cc(-c3ccccc3O)no2)nn1CC(=O)N1CCOCC1	GPR151 activ 5.6 | GPR151 confirm inactive | GPR119 ag inactive
CCCN1CCN(C(=S)NCCc2ccc(OC)c(OC)c2)CC1	GPR151 activ 5.5 | GPR151 confirm inactive | GPR119 ag inactive
CC1C2NC(=S)NC1(C)Oc1ccccc12 (centres undefined)	GPR151 activ 7.4 | GPR151 confirm inactive | GPR119 ag inactive
COC(=O)C1CCCCN1Cc1ccc2c(c1)CN(Cc1cnn(C)c1C)CCO2 (centres undefined)	GPR151 activ 5.9 | GPR151 confirm inactive | GPR119 ag inactive
